# High-throughput results deposited in PubChem BioAssay by several laboratories.
# Only some compounds are listed: those with a hit (about 1.5% of all), similar ones and a draw of the others.
# E coli Lon inh – inhibitors of E. coli Lon protease; P0A9M0; purified E. coli Lon protease, fluorescence polarization; inhibition, % at 7.94 µM; actives 0.42% (n = 360,000); AID 602123; in the data active means inhibition above about 13%, passing the limit was not always enough
# MEX-5 binding – C. elegans MEX-5 TCR-2 RNA binding activity | AID 1832 | Q9XUB2 | MEX-5/FITC-TCR2 RNA binding, fluorescence polarization; stronger effect = lower value | activity score (negative = inhibition of binding), % at 10 µM | actives 0.38% (n = 300,000);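 active means inhibition past about -25% in most replicates, and total fluorescence under double the plate's negative control median, limit read from the data; inconclusive means replicates evenly split on the limit, or fluorescence at least double controls; inactive means too little inhibition in most replicates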
# EBV gp42 block – EBV gp42 inhibition | Q1HVG2 | Fluorescence polarization binding assay, mP read-out | inhibition, % (tested at 21.74 µM) | actives 0.42% (n = 220,000); in the data active means inhibition above about 50%
# Target sequence (Q1HVG2 whole entry, looked up): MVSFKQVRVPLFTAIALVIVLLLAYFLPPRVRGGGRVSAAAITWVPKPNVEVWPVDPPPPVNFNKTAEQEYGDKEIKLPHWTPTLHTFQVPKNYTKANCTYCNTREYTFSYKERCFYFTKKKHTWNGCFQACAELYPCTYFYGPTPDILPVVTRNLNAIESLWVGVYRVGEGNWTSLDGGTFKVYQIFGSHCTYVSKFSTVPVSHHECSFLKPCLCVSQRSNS
# BCLXL inh – blocks human Bcl-xL binding to Bim BH3 peptide. Q07817. GST-Bcl-xL / FITC-Bim BH3 peptide fluorescence polarization. inhibition, % at 10.9 µM. actives 0.7% (n = 320,000). AID 2129;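 active means inhibition above the mean of all tested compounds plus 3 SD, cutoff set per campaign, cut at about 30% in these data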;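 further: inhibitors lower millipolarization by displacing the labeled peptide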
# GLD-1 RNA inh – GLD-1-TGE RNA interaction inhibition (C. elegans); purified GLD-1 + fluorescein TGE RNA, fluorescence polarization; inhibition, % at 5.96 µM; actives 0.44% (n = 320,000); AID 2280;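 active means percent inhibition above a per-plate cutoff, the plate mean of test compounds plus 3 SD, cut at about 30% in these data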
# MCL1-BIM inh – disrupts human MCL1 binding to BIM-BH3 peptide | GST-MCL1 / FITC-Bim-BH3 fluorescence polarization | actives 0.68% (n = 320,000) | inhibition, % at 10.9 µM;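 active means inhibition above the mean inhibition of all tested compounds plus 3 SD, set per campaign, cut at about 40% in these data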;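 further: higher means more loss of mP so more displacement of Bim peptide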
# Target sequence (Q07820 whole entry, looked up): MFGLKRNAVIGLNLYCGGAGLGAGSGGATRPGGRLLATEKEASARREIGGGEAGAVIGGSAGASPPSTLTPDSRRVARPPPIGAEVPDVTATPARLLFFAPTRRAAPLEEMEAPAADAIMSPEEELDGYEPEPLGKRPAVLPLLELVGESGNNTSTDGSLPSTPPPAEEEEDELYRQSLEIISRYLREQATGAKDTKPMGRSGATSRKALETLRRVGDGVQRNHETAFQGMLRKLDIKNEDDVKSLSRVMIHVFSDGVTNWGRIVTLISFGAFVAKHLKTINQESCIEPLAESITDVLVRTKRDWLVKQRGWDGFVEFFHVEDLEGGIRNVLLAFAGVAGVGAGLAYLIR
# GLD1 RNA confirm – GLD-1 TGE RNA interaction inhibition, confirmation | shares compounds with GLD-1 RNA inh | GLD-1/FL-TGE RNA fluorescence polarization, biochemical | inhibition, % at 5.96 µM | actives 10% (n = 550) | AID 2459;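 active means average inhibition across triplicates above the hit cutoff set in the primary screen, cut at about 32% in these data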
# Hits are given with their value; . = inactive; ? = inconclusive; / = no result shown.
SMILES,E coli Lon inh,MEX-5 binding,EBV gp42 block,BCLXL inh,GLD-1 RNA inh,MCL1-BIM inh,GLD1 RNA confirm
Cc1[nH]c2ccccc2c1C(=O)C(C)OC(=O)c1ccccc1NCCO (stereo unspecified),.,.,/,.,45,.,.
CCNC(=O)N1c2ccc(OC)cc2C(C)=CC1(C)C,.,.,.,52,70,.,.
Cc1ccc2c(nc3s/c(=C\c4ccc(-c5ccccc5C(=O)O)o4)c(=O)n32)c1C,.,.,/,.,.,.,/
COc1cc(NCCCCCCCN)c2ncccc2c1,.,.,.,.,.,.,/
CC(=O)[C@@H]1[C@@H]2C(=O)N(C3CCCCC3)C(=O)[C@@H]2C2c3ccccc3C=CN21 (stereo partly specified),/,.,.,.,32,.,37
COc1ccc(NC(=O)c2cc(=O)c3ccccc3o2)cn1,.,.,.,44,41,48,.
O=C1NC[C@@H](CCCCN2CCN(CCc3ccccc3)C(=O)C2=O)N(CCC2CCCCC2)C1=O,.,/,/,/,/,/,/
CCOC(=O)COn1c(=O)c(-c2ccc(F)cc2)[n+]([O-])c2ccccc21,.,.,/,/,/,/,/
O=C(O)c1ccc2nc(-c3ccccc3)c(-c3ccccc3)nc2c1,.,.,.,.,.,.,/
COc1ccc(OC)c(C2CC(=O)N3CN(c4ccccc4)CSC3=C2C#N)c1 (stereo unspecified),.,.,.,.,.,.,/
Nc1c(NCCC2=CCCCC2)c(=O)[nH]c(=O)n1Cc1ccccc1,.,-50,.,42,48,41,.
COc1cc(C(=O)NCc2nnc(SCC(=O)NCc3ccco3)o2)cc(OC)c1OC,.,.,/,.,.,.,/
O=C(OCCN1CCCCC1)c1c[nH]c2ccccc12,.,/,/,.,32,.,.
O=C(NCCOc1ccc(Cl)cc1)c1ccc2ccccc2n1,.,/,.,.,54,.,.
O=c1c2cccc(Cl)c2nc2n1Cc1ccccc1-2,.,.,.,.,42,.,.
CC(C)c1cccc(-c2csc(C(O)c3cccc(Cl)c3)n2)c1 (stereo unspecified),.,/,/,/,/,/,/
COc1ccc(C)cc1C1=CC(=O)C[C@H](c2ccc(F)cc2)C1,.,/,/,.,34,.,.
O=[N+]([O-])c1ccc(/C=N/Nc2ncccc2[N+](=O)[O-])s1,.,.,/,.,.,.,/
Cc1nnc(SC(C)C)n(N)c1=O,.,.,.,.,.,.,/
O=C(NCc1nc2ccccc2[nH]1)C1=C[C@@H](C2CCCCC2)C[C@@H](OCCCCO)O1,.,.,.,.,85,.,.
CCn1c(N2CCN(C(=O)c3ccco3)CC2)nc2ccccc21,.,.,/,.,.,.,/
CSc1ccccc1NC(=O)c1noc2c1CCC2,.,.,.,.,.,.,/
CN(CCc1ccccc1)C1CCCN(S(=O)(=O)N(C)C)C1 (stereo unspecified),.,.,/,.,65,.,.
Cc1ccc(C2=Nc3ccccc3NC(C)(c3ccc(C)o3)C2)o1 (stereo unspecified),.,.,.,40,44,.,.
N#Cc1c(NCCO)nc(NCc2ccccc2)c2c1CCN(Cc1ccccc1)C2,/,.,.,46,36,50,.
SMILES,E coli Lon inh,MEX-5 binding,EBV gp42 block,BCLXL inh,GLD-1 RNA inh,MCL1-BIM inh,GLD1 RNA confirm
CCOc1ccc(C(=O)n2cnnc2N)cc1,.,.,.,.,35,.,.
COc1ccc(OC)c(NC(=O)c2cc3c(cc2Cl)N2CCCCCC2=NS3(=O)=O)c1,.,/,/,/,35,/,.
CC(C(=O)NCCN1C(=O)S/C(=C\c2cccnc2)C1=O)N1C(=O)c2ccccc2C1=O (stereo unspecified),.,.,.,.,.,.,/
COCCNc1ccc([N+](=O)[O-])cc1C(=O)Nc1cccc(C)n1,.,.,.,.,68,.,.
O=[N+]([O-])c1ccc2[nH]c(O)c(N=NC3CS(=O)(=O)CC3O)c2c1 (stereo unspecified),.,.,.,.,.,.,/
O=C(OCC(=O)N1CCN(C(=O)c2ccco2)CC1)c1cc(-c2ccc(Cl)c(Cl)c2Cl)nc2ccccc12,.,.,.,.,.,.,/
CCN(Cc1ccccc1)C(=O)CCS(=O)(=O)c1ccc2c(c1)n(C)c(=O)c(=O)n2C,.,.,/,.,46,.,.
CCN(Cc1ccncc1)C(=S)Nc1c(C)cccc1C,.,.,.,44,37,47,.
COc1ccc(CC(=O)Nc2cc(Cl)ccc2C(=O)O)cc1,.,.,.,.,.,.,/
CC1C2(C)OCC(C#N)(C(=N)O2)C1(C#N)C#N (stereo unspecified),/,.,.,32,36,.,.
Cc1cc(C)nc(N/N=C/C2=C(N3CCOCC3)C(=C\c3ccc(Cl)cc3)/CC2)n1,.,.,.,.,.,.,/
CCOC(=O)C1CCN(C(=O)c2ccc3c(c2)NC(=O)/C(=C\c2ccc(C)cc2)S3)CC1,.,?,/,37,35,42,.
Oc1oc(-c2ccccc2)nc1C=Nc1ccccc1,.,.,.,.,.,.,/
CC(C)CCn1c(Cl)nc2c1c(=O)n(C)c(=O)n2C,.,.,.,.,31,.,.
Cc1nnc(SCC(=O)N(C2CCCCC2)C2CCS(=O)(=O)C2)n1N (stereo unspecified),.,.,/,.,.,.,/
Cc1ccc(C(c2c(C)[nH][nH]c2=O)c2c(C)[nH][nH]c2=O)cc1[N+](=O)[O-],.,.,.,.,.,.,/
CC(=O)Nc1cccc(NC(=O)Cc2cccs2)c1,.,.,/,.,.,.,/
CCc1nnc(SCC(=O)N2CCc3ccccc32)n1CC,.,.,/,.,.,.,/
COc1cc2cc(C#N)c(SCC(=O)N3CCOCC3)nc2cc1OC,.,.,.,.,.,.,/
CC(C)N1C(=O)C2ON(c3ccccc3)C(c3cccs3)C2C1=O (stereo unspecified),.,.,.,.,38,.,.
CCN(CC)CCNc1cc(C)c(C#N)c2nc3ccccc3n12,.,.,/,33,32,.,.
CC(C)CCN(C(=O)CCCSc1nc2ccccc2[nH]1)c1c(N)n(Cc2ccccc2)c(=O)[nH]c1=O,.,.,/,.,47,.,65
C=CCN1C=C2C(=O)C(C)(OC(=O)C3CCCC3)C(=O)C=C2C=C1c1ccsc1 (stereo unspecified),.,.,.,31,32,.,.
CC1Cc2cc(S(=O)(=O)N3CCCC(C(=O)N4CCCCC4)C3)ccc2N1C(=O)C1CC1 (stereo unspecified),.,.,/,.,.,.,/
Cc1ccc(NCN2C(=O)C3C4C=CC(C4)C3C2=O)cc1 (stereo unspecified),.,.,.,.,.,.,/
COCC(=O)N1CCC(n2nccc2NC(=O)c2ccccc2OC)CC1,.,.,/,.,.,.,/
